The source of these data is paper PMC7862700, “An all-to-all approach to the identification of sequence-specific readers for epigenetic DNA modifications on cytosine”.

What all share (assay): DAPPL (digital affinity profiling via proximity ligation, sequencing); 10 mM Tris-HCl pH 7.5, 50 mM NaCl, 1 mM DTT, 4% glycerol, room temperature, 30 min; GST-TFs on glutathione beads, 16-mer random dsDNA library, 0.1% formaldehyde crosslink after washing; high values mean tight binding
The target in assay [1] is T1, FEV (Homo sapiens, UniProt Q99581 1-238).
T1 sequence: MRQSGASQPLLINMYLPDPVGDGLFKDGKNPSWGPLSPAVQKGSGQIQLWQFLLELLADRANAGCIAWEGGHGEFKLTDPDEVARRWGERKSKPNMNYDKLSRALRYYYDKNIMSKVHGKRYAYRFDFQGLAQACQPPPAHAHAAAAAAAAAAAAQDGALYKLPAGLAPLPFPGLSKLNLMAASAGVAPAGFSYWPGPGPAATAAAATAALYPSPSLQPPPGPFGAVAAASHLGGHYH
The following applies: protein: recombinant; tags: N-terminal GST; dsDNA, one strand shown. The procedure, abridged:
(§1)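 Yeast served to express human transcription factors as GST fusions, which were then captured on glutathione beads and labelled with DNA barcodes. Pooled with a tag-only sample, they were incubated with 200 nmole of a 16-mer random double-stranded DNA library for 30 min at room temperature in Tris/NaCl/DTT/glycerol buffer, washed, crosslinked with 0.1% formaldehyde, ligated by proximity, amplified by PCR and sequenced. Dividing each hexamer's read frequency for a factor by its frequency for the tag-only sample gives the binding signal.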

The target of assay [2] is ETV5 (Homo sapiens, UniProt P41161 1-510). The note with it: protein: recombinant; tags: N-terminal GST; dsDNA, one strand shown. The procedure, abridged: as §1
For assay [3], the target named is HSF1 (Homo sapiens, UniProt Q00613 1-529). The note with it: protein: recombinant; tags: N-terminal GST; chain copies: 3; dsDNA, one strand shown. The procedure, abridged: as §1
Assay [4] deals with T2, SPIC (Homo sapiens, UniProt Q8N5J4 1-248).
T2 sequence: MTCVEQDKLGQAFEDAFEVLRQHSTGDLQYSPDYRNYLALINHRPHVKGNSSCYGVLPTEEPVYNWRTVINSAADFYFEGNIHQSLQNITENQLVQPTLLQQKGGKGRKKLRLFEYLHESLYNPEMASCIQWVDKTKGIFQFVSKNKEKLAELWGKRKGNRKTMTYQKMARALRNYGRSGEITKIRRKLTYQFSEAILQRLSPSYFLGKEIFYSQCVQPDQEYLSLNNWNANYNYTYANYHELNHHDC
The following applies: protein: recombinant; tags: N-terminal GST; dsDNA, one strand shown. The procedure, abridged: as §1

For assay [5], the target named is ELF4 (Homo sapiens, UniProt Q99607 1-663). The following applies: protein: recombinant; tags: N-terminal GST; dsDNA, one strand shown. In short, it runs like this: as §1
For assay [6], the target named is T3, ELK4 (Homo sapiens, UniProt P28324-2 1-405).
T3 sequence: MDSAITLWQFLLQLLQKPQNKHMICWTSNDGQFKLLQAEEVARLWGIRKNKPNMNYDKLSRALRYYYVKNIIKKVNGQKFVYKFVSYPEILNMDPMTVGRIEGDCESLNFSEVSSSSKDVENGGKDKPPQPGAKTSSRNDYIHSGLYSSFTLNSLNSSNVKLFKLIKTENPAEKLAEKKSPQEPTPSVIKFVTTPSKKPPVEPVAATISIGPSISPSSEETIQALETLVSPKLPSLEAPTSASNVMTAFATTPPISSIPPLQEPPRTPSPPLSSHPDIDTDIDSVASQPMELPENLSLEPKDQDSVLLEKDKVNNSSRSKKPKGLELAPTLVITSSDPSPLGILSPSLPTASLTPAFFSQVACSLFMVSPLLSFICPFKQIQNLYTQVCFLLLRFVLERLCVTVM
The following applies: protein: recombinant; tags: N-terminal GST; dsDNA, one strand shown. The procedure, abridged: as §1

In assay [7] the target is T4, ETV2 (Homo sapiens, UniProt O00321 1-342).
T4 sequence: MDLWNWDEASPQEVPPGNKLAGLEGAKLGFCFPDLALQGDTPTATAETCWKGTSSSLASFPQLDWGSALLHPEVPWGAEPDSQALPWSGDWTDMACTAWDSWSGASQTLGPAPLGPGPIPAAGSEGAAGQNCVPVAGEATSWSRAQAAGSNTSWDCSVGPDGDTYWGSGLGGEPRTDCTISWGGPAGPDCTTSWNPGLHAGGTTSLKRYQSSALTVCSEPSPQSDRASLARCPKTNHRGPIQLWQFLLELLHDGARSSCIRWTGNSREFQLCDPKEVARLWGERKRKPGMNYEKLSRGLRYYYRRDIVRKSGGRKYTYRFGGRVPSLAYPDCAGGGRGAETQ
The note with it: protein: recombinant; tags: N-terminal GST; dsDNA, one strand shown. The procedure, abridged:
as §1

In assay [8] the target is T5, ELF3 (Homo sapiens, UniProt P78545 1-371).
T5 sequence: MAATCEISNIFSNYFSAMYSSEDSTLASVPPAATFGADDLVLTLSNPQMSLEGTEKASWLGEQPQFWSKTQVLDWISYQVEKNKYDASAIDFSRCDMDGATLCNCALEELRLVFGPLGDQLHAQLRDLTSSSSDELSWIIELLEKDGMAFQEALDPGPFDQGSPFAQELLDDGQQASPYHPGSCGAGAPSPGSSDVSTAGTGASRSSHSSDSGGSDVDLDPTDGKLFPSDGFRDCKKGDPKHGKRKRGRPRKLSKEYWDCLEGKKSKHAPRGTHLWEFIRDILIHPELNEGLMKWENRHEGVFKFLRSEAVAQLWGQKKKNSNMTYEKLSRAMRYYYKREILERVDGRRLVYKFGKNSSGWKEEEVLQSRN
The following applies: protein: recombinant; tags: N-terminal GST; dsDNA, one strand shown. In short, it runs like this:
as §1

Assay [9] addresses CRX (Homo sapiens, UniProt O43186 1-299). The following applies: protein: recombinant; tags: N-terminal GST; dsDNA, one strand shown. The procedure, abridged: as §1
Assay [10] has as its target ETV1 (Homo sapiens, UniProt P50549 1-477). The following applies: protein: recombinant; tags: N-terminal GST; dsDNA, one strand shown. The procedure, abridged:
as §1

The target of assay [11] is T6, ERF (Homo sapiens, UniProt P50548 1-548).
T6 sequence: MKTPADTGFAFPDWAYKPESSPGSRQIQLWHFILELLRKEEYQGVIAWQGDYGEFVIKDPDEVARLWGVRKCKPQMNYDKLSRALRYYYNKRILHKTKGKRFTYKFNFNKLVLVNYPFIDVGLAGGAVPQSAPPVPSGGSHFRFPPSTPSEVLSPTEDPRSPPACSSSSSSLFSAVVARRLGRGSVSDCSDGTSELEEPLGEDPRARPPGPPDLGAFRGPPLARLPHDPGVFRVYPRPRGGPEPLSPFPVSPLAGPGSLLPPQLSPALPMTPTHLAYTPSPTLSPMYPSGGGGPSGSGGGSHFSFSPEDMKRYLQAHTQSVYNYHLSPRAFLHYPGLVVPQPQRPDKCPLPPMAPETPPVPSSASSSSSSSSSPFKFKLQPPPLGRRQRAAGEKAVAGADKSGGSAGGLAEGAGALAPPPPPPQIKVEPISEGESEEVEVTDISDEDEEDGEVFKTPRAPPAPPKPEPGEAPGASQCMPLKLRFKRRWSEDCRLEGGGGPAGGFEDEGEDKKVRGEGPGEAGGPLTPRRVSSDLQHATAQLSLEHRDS
The note with it: protein: recombinant; tags: N-terminal GST; dsDNA, one strand shown. The procedure, abridged:
as §1

The target in assay [12] is T7, ETV3L (Homo sapiens, UniProt Q6ZN32 1-361).
T7 sequence: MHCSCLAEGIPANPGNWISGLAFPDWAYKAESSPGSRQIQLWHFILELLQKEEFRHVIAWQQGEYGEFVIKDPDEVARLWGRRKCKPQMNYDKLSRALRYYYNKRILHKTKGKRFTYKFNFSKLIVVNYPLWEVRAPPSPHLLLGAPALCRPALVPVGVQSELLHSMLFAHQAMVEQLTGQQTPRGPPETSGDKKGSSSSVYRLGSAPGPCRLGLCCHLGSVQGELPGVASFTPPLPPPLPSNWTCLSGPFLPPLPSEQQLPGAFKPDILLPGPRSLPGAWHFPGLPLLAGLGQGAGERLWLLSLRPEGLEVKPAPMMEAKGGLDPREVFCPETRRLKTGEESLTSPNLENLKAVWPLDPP
The note with it: protein: recombinant; tags: N-terminal GST; dsDNA, one strand shown. The procedure, abridged:
as §1

Assay [13] addresses T8, ETS2 (Homo sapiens, UniProt P15036 1-469).
T8 sequence: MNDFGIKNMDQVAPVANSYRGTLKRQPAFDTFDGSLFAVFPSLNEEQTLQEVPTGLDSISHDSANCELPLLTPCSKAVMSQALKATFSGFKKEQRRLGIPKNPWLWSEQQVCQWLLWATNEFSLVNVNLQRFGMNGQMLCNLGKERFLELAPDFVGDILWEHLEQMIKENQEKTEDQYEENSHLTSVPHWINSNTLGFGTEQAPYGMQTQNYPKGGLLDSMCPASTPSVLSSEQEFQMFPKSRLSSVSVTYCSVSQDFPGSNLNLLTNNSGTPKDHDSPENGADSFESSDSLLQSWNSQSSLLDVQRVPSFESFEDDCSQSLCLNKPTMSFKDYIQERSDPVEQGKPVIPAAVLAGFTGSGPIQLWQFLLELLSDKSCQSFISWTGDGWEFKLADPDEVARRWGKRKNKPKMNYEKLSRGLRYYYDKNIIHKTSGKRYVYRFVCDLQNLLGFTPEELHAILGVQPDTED
The note with it: protein: recombinant; tags: N-terminal GST; dsDNA, one strand shown. In short, it runs like this:
as §1

In assay [14] the target is T9, SPDEF (Homo sapiens, UniProt O95238 1-335).
T9 sequence: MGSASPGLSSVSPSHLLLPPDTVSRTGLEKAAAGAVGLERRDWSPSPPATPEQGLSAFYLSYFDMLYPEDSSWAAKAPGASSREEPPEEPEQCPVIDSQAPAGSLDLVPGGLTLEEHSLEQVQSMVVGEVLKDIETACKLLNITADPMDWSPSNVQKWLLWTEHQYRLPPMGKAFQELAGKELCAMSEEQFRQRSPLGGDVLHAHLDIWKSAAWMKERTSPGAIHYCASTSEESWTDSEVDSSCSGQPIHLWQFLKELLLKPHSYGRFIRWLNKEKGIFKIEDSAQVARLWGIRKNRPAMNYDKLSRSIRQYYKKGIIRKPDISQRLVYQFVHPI
The note with it: protein: recombinant; tags: N-terminal GST; dsDNA, one strand shown. The procedure, abridged:
as §1

Assay [15] deals with T10, ETV7 (Homo sapiens, UniProt Q9Y603 1-341).
T10 sequence: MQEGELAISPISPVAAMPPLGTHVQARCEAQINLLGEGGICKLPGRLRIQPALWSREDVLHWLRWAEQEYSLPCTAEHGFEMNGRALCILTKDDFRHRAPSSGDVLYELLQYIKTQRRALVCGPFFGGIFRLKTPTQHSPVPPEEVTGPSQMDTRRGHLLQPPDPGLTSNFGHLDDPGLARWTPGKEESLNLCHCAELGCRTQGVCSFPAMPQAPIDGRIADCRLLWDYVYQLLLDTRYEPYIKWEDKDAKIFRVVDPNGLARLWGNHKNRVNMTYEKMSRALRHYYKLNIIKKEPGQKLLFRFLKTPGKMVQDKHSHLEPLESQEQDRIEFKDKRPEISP
The following applies: protein: recombinant; tags: N-terminal GST; dsDNA, one strand shown. In short, it runs like this:
as §1

The target in assay [16] is T11, ELF5 (Homo sapiens, UniProt Q9UKW6-2 1-255).
T11 sequence: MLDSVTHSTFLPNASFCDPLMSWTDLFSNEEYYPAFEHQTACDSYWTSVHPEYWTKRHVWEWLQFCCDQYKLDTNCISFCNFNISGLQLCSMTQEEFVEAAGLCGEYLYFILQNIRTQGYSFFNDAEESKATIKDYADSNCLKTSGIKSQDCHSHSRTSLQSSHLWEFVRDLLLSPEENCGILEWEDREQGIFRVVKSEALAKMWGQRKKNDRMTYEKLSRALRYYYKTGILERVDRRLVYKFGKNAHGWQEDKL
The note with it: protein: recombinant; tags: N-terminal GST; dsDNA, one strand shown. The procedure, abridged:
as §1

In assay [17] the target is T12, ETV3 (Homo sapiens, UniProt P41162-2 1-143).
T12 sequence: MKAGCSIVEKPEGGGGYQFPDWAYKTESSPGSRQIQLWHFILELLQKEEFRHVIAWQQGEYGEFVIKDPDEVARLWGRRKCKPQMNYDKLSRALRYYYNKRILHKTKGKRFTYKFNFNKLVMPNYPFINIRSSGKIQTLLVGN
The note with it: protein: recombinant; tags: N-terminal GST; dsDNA, one strand shown. The procedure, abridged: as §1

The target of assay [18] is ETV6 (Homo sapiens, UniProt P41212 1-452). The note with it: protein: recombinant; tags: N-terminal GST; dsDNA, one strand shown. The procedure, abridged:
as §1

Chain of ETV5 (P41161 whole entry): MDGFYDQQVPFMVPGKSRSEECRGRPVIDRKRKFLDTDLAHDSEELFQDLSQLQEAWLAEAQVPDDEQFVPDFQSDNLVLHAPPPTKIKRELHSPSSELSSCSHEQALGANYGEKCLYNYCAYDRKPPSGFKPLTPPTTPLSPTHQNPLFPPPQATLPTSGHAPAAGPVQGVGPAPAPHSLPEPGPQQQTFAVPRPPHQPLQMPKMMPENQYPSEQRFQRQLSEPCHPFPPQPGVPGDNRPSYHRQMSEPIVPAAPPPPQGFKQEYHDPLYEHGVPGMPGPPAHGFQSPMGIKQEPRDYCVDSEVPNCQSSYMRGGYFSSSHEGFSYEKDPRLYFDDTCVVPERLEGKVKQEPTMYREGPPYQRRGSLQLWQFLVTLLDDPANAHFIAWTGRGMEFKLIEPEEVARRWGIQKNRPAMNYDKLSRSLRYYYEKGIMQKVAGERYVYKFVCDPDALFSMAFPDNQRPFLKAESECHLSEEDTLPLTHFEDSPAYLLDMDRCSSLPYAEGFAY
Chain of CRX (O43186 whole entry): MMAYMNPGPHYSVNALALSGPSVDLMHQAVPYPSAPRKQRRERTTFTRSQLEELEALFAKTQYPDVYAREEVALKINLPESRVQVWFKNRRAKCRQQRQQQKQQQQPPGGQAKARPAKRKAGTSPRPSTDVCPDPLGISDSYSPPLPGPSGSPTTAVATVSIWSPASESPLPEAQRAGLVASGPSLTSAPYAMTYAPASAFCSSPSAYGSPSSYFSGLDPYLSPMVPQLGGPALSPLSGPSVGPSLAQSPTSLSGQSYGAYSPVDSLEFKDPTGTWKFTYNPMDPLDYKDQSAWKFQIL
Chain of ETV1 (P50549 whole entry): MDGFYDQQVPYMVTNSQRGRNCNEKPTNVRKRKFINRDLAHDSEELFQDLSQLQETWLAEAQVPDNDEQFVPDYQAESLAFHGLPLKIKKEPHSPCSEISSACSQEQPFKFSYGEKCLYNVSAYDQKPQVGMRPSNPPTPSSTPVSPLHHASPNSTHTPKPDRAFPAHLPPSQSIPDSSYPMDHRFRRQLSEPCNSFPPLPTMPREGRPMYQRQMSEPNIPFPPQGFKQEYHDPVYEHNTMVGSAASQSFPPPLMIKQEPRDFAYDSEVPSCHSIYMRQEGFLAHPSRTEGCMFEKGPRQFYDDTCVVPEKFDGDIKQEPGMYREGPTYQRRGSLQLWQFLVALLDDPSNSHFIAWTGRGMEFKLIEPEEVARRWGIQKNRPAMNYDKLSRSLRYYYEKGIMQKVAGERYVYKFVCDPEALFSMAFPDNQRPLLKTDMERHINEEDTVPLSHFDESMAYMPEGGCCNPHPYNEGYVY
Chain of HSF1 (Q00613 whole entry): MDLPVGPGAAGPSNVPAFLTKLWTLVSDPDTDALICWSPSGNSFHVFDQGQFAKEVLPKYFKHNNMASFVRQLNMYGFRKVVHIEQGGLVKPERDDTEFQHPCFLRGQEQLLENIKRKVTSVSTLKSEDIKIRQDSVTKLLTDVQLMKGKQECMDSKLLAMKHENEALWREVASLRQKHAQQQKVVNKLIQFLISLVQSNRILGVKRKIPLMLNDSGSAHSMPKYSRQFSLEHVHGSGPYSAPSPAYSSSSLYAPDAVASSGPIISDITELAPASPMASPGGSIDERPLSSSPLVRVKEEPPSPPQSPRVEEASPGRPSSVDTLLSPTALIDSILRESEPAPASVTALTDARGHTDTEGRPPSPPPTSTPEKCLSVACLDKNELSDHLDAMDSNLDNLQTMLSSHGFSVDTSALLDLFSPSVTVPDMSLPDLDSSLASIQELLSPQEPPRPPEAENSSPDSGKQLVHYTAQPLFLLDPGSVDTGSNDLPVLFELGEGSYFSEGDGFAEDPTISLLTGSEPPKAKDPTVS
Chain of ETV6 (P41212 whole entry): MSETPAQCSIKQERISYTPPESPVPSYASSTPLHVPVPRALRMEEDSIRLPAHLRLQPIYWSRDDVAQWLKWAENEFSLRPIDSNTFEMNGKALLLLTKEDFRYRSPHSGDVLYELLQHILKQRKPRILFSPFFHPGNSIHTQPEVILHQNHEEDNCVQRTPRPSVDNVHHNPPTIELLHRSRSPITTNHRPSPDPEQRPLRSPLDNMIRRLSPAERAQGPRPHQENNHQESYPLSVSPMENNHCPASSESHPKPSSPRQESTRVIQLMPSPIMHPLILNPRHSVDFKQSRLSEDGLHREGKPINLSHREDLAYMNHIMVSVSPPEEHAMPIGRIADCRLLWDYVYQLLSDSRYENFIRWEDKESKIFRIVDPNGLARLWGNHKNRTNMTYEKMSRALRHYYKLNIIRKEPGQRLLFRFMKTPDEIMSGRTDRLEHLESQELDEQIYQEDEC
Chain of ELF4 (Q99607 whole entry): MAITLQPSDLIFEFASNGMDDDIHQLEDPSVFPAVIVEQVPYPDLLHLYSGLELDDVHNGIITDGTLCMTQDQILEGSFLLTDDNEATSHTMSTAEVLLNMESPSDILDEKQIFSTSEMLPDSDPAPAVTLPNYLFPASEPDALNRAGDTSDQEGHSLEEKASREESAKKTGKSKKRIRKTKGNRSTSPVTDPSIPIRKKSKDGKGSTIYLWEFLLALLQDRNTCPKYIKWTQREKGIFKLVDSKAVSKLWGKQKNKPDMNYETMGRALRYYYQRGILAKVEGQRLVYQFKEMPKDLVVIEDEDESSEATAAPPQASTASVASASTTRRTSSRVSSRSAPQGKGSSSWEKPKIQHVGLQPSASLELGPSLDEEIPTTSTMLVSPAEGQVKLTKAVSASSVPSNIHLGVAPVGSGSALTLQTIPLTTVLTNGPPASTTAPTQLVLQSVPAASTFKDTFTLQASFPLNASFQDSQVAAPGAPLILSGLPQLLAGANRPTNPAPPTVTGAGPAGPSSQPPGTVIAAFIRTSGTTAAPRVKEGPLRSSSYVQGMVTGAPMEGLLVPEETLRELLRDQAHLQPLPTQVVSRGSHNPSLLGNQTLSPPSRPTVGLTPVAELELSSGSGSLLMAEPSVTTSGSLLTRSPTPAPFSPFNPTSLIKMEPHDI

Regarding TCACGC, the binding signal was 1.18 fold enrichment (6-mer frequency, TF over GST control) in [1]; 1.15 fold enrichment (6-mer frequency, TF over GST control) in assay [2]; 1.08 fold enrichment (6-mer frequency, TF over GST control) in assay [3]; 1.25 fold enrichment (6-mer frequency, TF over GST control) in assay [4]; 1.16 fold enrichment (6-mer frequency, TF over GST control) in assay [5]; 1.34 fold enrichment (6-mer frequency, TF over GST control) in [6]. In addition, the binding signal is 1.26 fold enrichment (6-mer frequency, TF over GST control) in [7]; 1.35 fold enrichment (6-mer frequency, TF over GST control) in assay [8]; 1.02 fold enrichment (6-mer frequency, TF over GST control) in assay [9]; 1.13 fold enrichment (6-mer frequency, TF over GST control) in [10]; 1.26 fold enrichment (6-mer frequency, TF over GST control) in [11]; 1.2 fold enrichment (6-mer frequency, TF over GST control) in assay [12]. Moreover, the binding signal in assay [13] was 1.11 fold enrichment (6-mer frequency, TF over GST control); in assay [14] it was 1.12 fold enrichment (6-mer frequency, TF over GST control); in assay [15], 1.16 fold enrichment (6-mer frequency, TF over GST control); in assay [16], 1.15 fold enrichment (6-mer frequency, TF over GST control); in [17], 1.07 fold enrichment (6-mer frequency, TF over GST control); in assay [18], 1.15 fold enrichment (6-mer frequency, TF over GST control).
